Measured values published in publication PMC5540273 (PLoS ONE, 2017).

How the values were obtained:
Details in all cases: concentration: 1 μM, replicates: in singlicate; n = 1
AMPK-alpha1 = system: T1, AMPK-alpha1
T1 construct: gene PRKAA1

AMPK-alpha2 = system: T2, AMPK-alpha2
T2 construct: gene PRKAA2

ANKK1 = system: ANKK1
ARK5 = system: T3, ARK5
T3 construct: gene NUAK1

ASK1 = system: T4, ASK1
T4 construct: gene MAP3K5

ASK2 = system: T5, ASK2
T5 construct: gene MAP3K6

AURKA = system: AURKA
AURKB = system: AURKB
AURKC = system: AURKC
AXL = system: AXL
BIKE = system: T6, BIKE
T6 construct: gene BMP2K

BLK = system: BLK
BMPR1A = system: BMPR1A
BMPR1B = system: BMPR1B
BMPR2 = system: BMPR2
BMX = system: BMX
BRAF = system: BRAF
BRK = system: T7, BRK
T7 construct: gene PTK6

BRSK1 = system: BRSK1
BRSK2 = system: BRSK2
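Note: KINOMEscan kinase panel screen.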

| SMILES | %Inh (AMPK-alpha1) [%] | %Inh (AMPK-alpha2) [%] | %Inh (ANKK1) [%] | %Inh (ARK5) [%] | %Inh (ASK1) [%] | %Inh (ASK2) [%] | %Inh (AURKA) [%] | %Inh (AURKB) [%] | %Inh (AURKC) [%] | %Inh (AXL) [%] | %Inh (BIKE) [%] | %Inh (BLK) [%] | %Inh (BMPR1A) [%] | %Inh (BMPR1B) [%] | %Inh (BMPR2) [%] | %Inh (BMX) [%] | %Inh (BRAF) [%] | %Inh (BRK) [%] | %Inh (BRSK1) [%] | %Inh (BRSK2) [%] |
| --- | --- | --- | --- | --- | --- | --- | --- | --- | --- | --- | --- | --- | --- | --- | --- | --- | --- | --- | --- | --- |
| CCn1c(-c2c(N)noc2C)nc2cnccc21 [SB-737856] | 4 | 0 | 0 | 25 | 0 | 0 | 0 | 32 | 4 | 0 | 22 | 0 | 0 | 0 | 3 | 0 | 0 | 0 | 6 | 0 |
| Nc1cccc(-c2ccc3c(N)n[nH]c3c2)n1 [GSK2192730] | 0 | 0 | 17 | 0 | 0 | 13 | 8 | 15 | 22 | 0 | 74 | 0 | 2 | 16 | 0 | 1 | 0 | 0 | 55 | 37 |
| O=c1cc(N2CCOCC2)nc2n(Cc3ccccc3F)ccn12 [GSK2297428] | 0 | 0 | 9 | 0 | 0 | 0 | 0 | 13 | 0 | 0 | 0 | 21 | 0 | 0 | 0 | 13 | 0 | 36 | 0 | 100 |
| COc1ccc(Nc2nccc(N3CCC(NC(=O)c4cc5ccccc5s4)C3)n2)cc1 (centres unmarked) [GSK1379738] | 0 | 3 | 3 | 19 | 12 | 11 | 14 | 0 | 22 | 7 | 13 | 0 | 0 | 0 | 11 | 0 | 0 | 0 | 0 | 0 |
| COc1ccc(Nc2nccc(NCCNC(=O)Nc3cc(C)ccc3C)n2)cc1 [GSK1379899] | 0 | 0 | 0 | 0 | 0 | 0 | 0 | 14 | 36 | 4 | 28 | 36 | 0 | 0 | 0 | 0 | 4 | 0 | 4 | 7 |
| COc1ccc(-c2coc3ccc(-c4nnc(C)o4)cc23)cc1 | 0 | 3 | 0 | 0 | 0 | 10 | 0 | 18 | 0 | 0 | 0 | 3 | 18 | 0 | 0 | 0 | 0 | 0 | 0 | 100 |
| O=C(Nc1n[nH]c2nc(-c3cccs3)c(Br)cc12)C1CCCC1 [SB-743341] | 29 | 40 | 35 | 0 | 0 | 12 | 17 | 27 | 10 | 0 | 12 | 0 | 28 | 19 | 46 | 14 | 7 | 12 | 63 | 66 |
| Cc1ccc(NC(=O)Nc2ccccc2)cc1-c1ccc(C(=O)Nc2ccncc2)cc1 [GSK1398471] | 15 | 11 | 0 | 13 | 10 | 4 | 15 | 0 | 0 | 11 | 20 | 33 | 0 | 0 | 0 | 18 | 32 | 15 | 9 | 2 |
| COc1cccc(C2=C(Nc3cc(Cl)c(O)c(Cl)c3)C(=O)NC2=O)c1 [SB-390767] | 8 | 0 | 0 | 26 | 4 | 7 | 0 | 0 | 8 | 0 | 21 | 0 | 0 | 0 | 1 | 13 | 0 | 18 | 7 | 0 |
| NS(=O)(=O)c1cccc(N/C=C2\C(=O)Nc3ccc(S(=O)(=O)Cc4c(Cl)cccc4Cl)cc32)c1 [GSK398099] | 0 | 0 | 0 | 0 | 3 | 0 | 26 | 30 | 0 | 0 | 0 | 0 | 0 | 0 | 8 | 0 | 0 | 2 | 0 | 0 |
